Compound activity as filed in PubChem BioAssay.
IL2 activator: qHTS of IL-2 Activators; IL-2 activation reporter assay, cell-based qHTS; stimulated with anti-CD3/CD4/CD28 beads; in transgenic mouse T cells; activation, % (series mostly up to about 46 µM); 0.065% of 360,000 active; AID 652025, 2013; in the data active = activation above about 50%; inconclusive = mostly about 30% to 49%; note: 0% is about no effect
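Unstimulated transgenic mouse T cells; 60-min compound exposure; bead-based TCR/CD4/CD28 stimulation; 18 h culture, 37 degrees C; dual fluorescence (EGFP, DsRed) plate cytometry.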
Nrf2 inh: Nrf2 qHTS screen for inhibitors | A549 ARE-Fluc reporter, luciferase luminescence, 18-24 h | Potency, µM (titrated, usually from 46 µM), for the others: top-dose activity change, negative = inhibition, usual class: inhibitors | 2.1% of 360,000 active; note: potency is the fitted concentration of half-maximal effect; % is set by controls: 0 for no effect and ±100 for the full control effect; nearly all actives have a fitted effect of over 60% in size
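Reporter: ARE-Fluc in A549. Exposure: 18-24 h, 37 °C, 5% CO2, 5% FBS OPTI-MEM. Readouts: fluorescent cytotoxicity (CellTiter-Fluor), then luminescent Nrf2 signal after BugLite.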
A549 tox: Nrf2 qHTS screen for inhibitors: counterscreen for cytotoxicity; Potency, µM (titrated, usually from 46 µM), inactives show top-dose activity change, negative = cytotoxicity, most hits filed as inhibitors; 0.16% of 390,000 active; A549 ARE-Fluc cells, CellTiter-Fluor viability, 18-24 h; AID 504648, 2011; note: potency is the fitted concentration of half-maximal effect; % is set by controls: 0 for no effect and ±100 for the full control effect
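A549 ARE-Fluc cells in 5% FBS OPTI-MEM, 5000 cells/well, rested 2 h then exposed to compounds in concentration-response for 18-24 h at 37 °C. Viability by CellTiter-Fluor fluorescence (Ex 405/Em 525) after 30 min; luciferase luminescence (BugLite, 15 min, RT) read afterwards.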
Nrf2 ARE act: qHTS of Nrf2 Activators. AREc32 ARE-luciferase reporter (MCF7-derived line), luminescence, 24 h. AID 624171, 2012. 0.31% of 410,000 active. Potency, µM (top dose mostly 46.1 µM), for inactives: top-dose activation, most hits filed as activators; note: potency is the fitted concentration of half-maximal effect; % of control where 0% means no effect; nearly all actives have a fitted effect of over 65% in size
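Each well held 1000 AREc32 cells, which were incubated with compound for 24 hr at 37 deg C after overnight attachment, and ARE reporter activity was quantified by firefly luciferase luminescence.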
An asterisk follows results filed as active; ? = inconclusive; . = not tested or not shown; [ ] = remark or other dose. In the library only some 2.3% were active in any assay of this set; here they are far more common. Unless noted, calls come from the whole dose curve; as a rule, active = well fitted curve in the direction sought with a large enough effect; inconclusive = small, poorly fitted or top-dose-only effect, or another doubt; inactive = no such curve, though single readings can be large; an effect the other way counts as inactive or inconclusive.

SMILES	IL2 activator	Nrf2 inh	A549 tox	Nrf2 ARE act
CC(=O)Oc1ccccc1/C=C/c1ccc2ccccc2[n+]1C	-0.9	?	?	11.2µM*
CCOc1c2c(c(-c3ccc4c(c3)OCO4)c3cc(OC)c(OC)cc13)C(=O)OC2	.	1.84µM*	2.91µM*	.
O=c1c(-c2ccco2)[n+]([O-])c2ccccc2n1OCc1ccccc1F	1.3	?	?	?
O=C(Nc1ccccn1)c1ccc(S(=O)(=O)c2ccc(Cl)cc2)cc1	-2.2	5.8µM*	-12.2%	2.7%
COc1ccc(-c2noc(CN(C(=O)COc3cc(C)c(Br)c(C)c3)C(C)C)n2)cc1	.	?	1.4%	-1.4%
COCCOC(=O)C(C#N)c1nc2ccccc2nc1N1CCN(Cc2ccccc2)CC1 (configuration not stated)	1.3	-13.3%	-7.4%	0.0%
Cc1ccc(C)c(Nc2nc3c(S(=O)(=O)c4ccc(Br)cc4)nnn3c3ccsc23)c1	.	?	?	0.2%
COc1ccc(S(=O)(=O)N2CCCCCC2)cc1N(C)S(=O)(=O)c1ccccc1	-0.4	23.1µM*	-8.7%	-0.2%
O=C(Cc1ccccc1)N/N=C/c1ccc([N+](=O)[O-])s1	0.0	20.6µM*	?	-0.4%
CCCOc1cccc(C(=O)N(Cc2ccc(C)o2)C2CCS(=O)(=O)C2)c1 (configuration not stated)	.	1.4%	4.5%	0.2%
Cc1cccc(NC(=O)CN(C)C(=O)c2ccc(N3CCCCCC3)c([N+](=O)[O-])c2)c1C	-0.8	?	-13.1%	0.6%
Cc1nnc(NC(=O)c2ccc(S(=O)(=O)N3CCCCC3C)cc2)o1 (configuration not stated)	-5.9	-25.5%	-0.2%	0.2%
O=C1C(=Cc2cccs2)Oc2ccccc21	-0.5	-13.4%	0.5%	11.2µM*
COc1cc(NC(=S)NCCC(c2ccccc2)c2ccccc2)cc(OC)c1	12.2	23.1µM*	?	2.5%
O=C(CCSCCc1ccccn1)Nc1ccc(Cl)cc1	.	.	8.1%	0.4%
COc1ccc(NC(=O)c2c(NCc3cccc(F)c3)sc3c2CCC3)c(OC)c1	.	.	1.6%	26.8%
COc1cccc(N2CCN(C(=O)CCCn3c(=O)[nH]c4ccc(Br)cc4c3=O)CC2)c1	.	-26.4%[9.27 µM]	-4.7%	-1.9%
CCOC(=O)c1ccc(NC(=S)N2CCSC2c2ccc(Cl)cc2)cc1 (configuration not stated)	0.0	20.6µM*	?	3.1%
CCc1nnc(N2CCN(c3ncnc4c3oc3ccccc34)CC2)s1	0.1	10.3µM*	-5.8%	2.8%
Cc1ccc(N=C2NC(=O)/C(=C/C=C/c3ccco3)S2)cc1	-3.5	28.4%	?	2.51µM*
O=C(Nc1cc(C(F)(F)F)ccc1Cl)[C@H](O)CCc1ccccc1	.	25.9µM*	?	.
CCOc1ccc(C2C(C(N)=O)=C(C)Nc3nc(-c4ccc(OC)cc4)nn32)cc1 (configuration not stated)	.	-3.1%	-3.4%	0.7%
O=C1CCc2cc(S(=O)(=O)Nc3ccc4ccccc4c3)ccc2N1	.	?	6.9%	.
CCN(CC)S(=O)(=O)c1ccc(NC(=O)Nc2cccc(C(F)(F)F)c2)cc1	5.4	20.6µM*	?	2.4%
CC(C)(C)C(=O)N(Cc1ccc(Cl)cc1)c1cnccn1	-1.9	18.4µM*	-1.2%	0.1%
SMILES	IL2 activator	Nrf2 inh	A549 tox	Nrf2 ARE act
O=c1cc(C(Cl)(Cl)Cl)oc2c1ccc1ccccc12	-3.0	20.6µM*	?	12.6µM*
Cc1ccc(NC(=O)Cn2c(=O)c3ccccc3n3nncc23)cc1	.	-1.2%	6.2%	0.4%
CSCC[C@H](NC(=O)OC(C)(C)C)c1nnc(SCc2ccc(F)cc2)o1	-0.2	25.9µM*	-9.9%	-0.1%
C/C(=N\NC(=O)C1CCCN(S(=O)(=O)c2ccccc2)C1)c1ccccn1 (configuration not stated)	-0.7	11.6µM*	?	0.5%
O=C(NC1CCCc2c1cnn2-c1ccccc1F)c1ccccn1 (configuration not stated)	-0.2	?	0.2%	3.3%
COC(=O)c1ccccc1NC(=O)COc1ccccc1[N+](=O)[O-]	1.0	?	8.5%	5.01µM*
Cc1c(CC(=O)N2CCN(C(=O)C3COc4ccccc4O3)CC2)c(=O)oc2cc(O)c(Cl)cc12 (configuration not stated)	-0.7	23.1µM*	1.0%	0.0%
CCOC(=O)c1cccc(NC(=O)Nc2ccc3c(c2)N(C)C(=O)c2ccccc2S3)c1	.	20.6µM*	-19.6%	0.4%
CCOC(=O)c1c(-c2ccc(C)o2)csc1NC(=O)CSc1nnc(C)s1	-1.6	?	-18.8%	3.3%
CC(C)Oc1cccc(C(=O)Nc2ccc(-c3nc4cc(Cl)cc(Cl)c4o3)cc2)c1	.	?	1.1%	-0.8%
CCOc1cc(CNCCSc2nnnn2C)ccc1OCc1ccc(Cl)cc1Cl	.	-27.2%	?	-3.0%
O=C(Nc1ccc(F)cc1)c1ccc(CN2CCc3ccccc3C2)cc1	0.1	5.8µM*	-0.7%	2.9%
N=c1n(CC(=O)c2ccc([N+](=O)[O-])cc2)c2ccccc2n1Cc1ccc(Cl)cc1	64.8*	-11.8%	12.2%	0.2%
CC1CCc2c(sc3nnn(CC(=O)Nc4ccccc4Cl)c(=O)c23)C1 (configuration not stated)	.	-10.4%	-12.9%	4.7%
COCCCNC(=S)N1CCCN(c2nc3cc(C)c(C)cc3cc2C#N)CC1	-2.0	?	-15.4%	1.7%
CCn1c(O)c(C=Nc2ccccc2)sc1=S	3.8	?	?	7.2%
Cc1ccc(/C=C/c2onc(C)c2S(=O)(=O)N2CCC(C(=O)NCc3ccc(C)o3)CC2)cc1	.	.	7.9%	0.5%
Fc1ccc2c(c1)/C(=N/Nc1ccccn1)CCS2	-3.1	7.8%	0.4%	11.2µM*
Cc1cccnc1NC(=O)CNC(=O)c1cccs1	-2.1	8.1%	-0.6%	-0.2%
Cc1ccnn1CC(=O)N/N=C/c1ccc([N+](=O)[O-])s1	1.2	25.9µM*	-22.3%	0.6%
Clc1cccc(Cc2c(-c3cccc(Cl)c3)nc3c4ccccc4ccn23)c1	-0.9	.	.	11.1%
COc1ccc(S(=O)(=O)Nc2ccc(C)cc2)cc1N(C)S(=O)(=O)c1ccc(Cl)cc1	-1.3	18.4µM*	?	4.6%
O=C(Nc1ccc(Oc2c(F)c(F)c(F)c(F)c2F)cc1)OC1CCN2Cc3ccccc3N=C12 (configuration not stated)	-2.6	23.1µM*	20.6µM*	23.5%
CCNC(=S)N1CCN(c2nc(-c3cccc(OC)c3)cs2)CC1	-0.9	?	16.8%	4.0%
Cc1noc(C)c1-c1ccc2ncnc(NCc3cccc(C(F)(F)F)c3)c2c1	.	?	-5.9%	.
NC(=O)[C@H]1CC2(CC(c3cccc(NC(=O)COc4ccc(Cl)cc4)c3)=NO2)CN1C(=O)c1ccc(Cl)cc1 (some centres not stated)	-0.6	25.9µM*	?	-3.3%
CCC(=O)Nc1ccc(C(=O)OCC(=O)c2ccc(C)c([N+](=O)[O-])c2)cc1	-1.8	7.31µM*	.	0.1%
